Reference: ChEMBL document CHEMBL1157539, “Thousands of chemical starting points for antimalarial lead identification” (Nature, 2010)

What follows are compounds tested on Plasmodium falciparum (assay: GSK_TCMDC: Inhibition of Plasmodium falciparum 3D7 in whole red blood cells, using parasite LDH activity as an index of growth. Test compounds present at 2uM).
Type: functional
With Cc1cc(C)nc(-n2[nH]c(C)c(Cc3ccc(C(C)(C)C)cc3)c2=O)n1 the Inhibition was 88%. In the case of C[C@H](NC(=O)C1CCCC1)C(=O)Nc1ccc(-c2ccc(-c3nc4cc(C(F)(F)F)ccc4[nH]3)cc2)cc1, the Inhibition is reported as 99%. O=C(/C=C/c1ccc(Cl)c(Cl)c1)NCCCCCN1CCC(NC(=O)Nc2ccc(Cl)cc2Cl)CC1 was tested, and the Inhibition was 91%. COc1cc(NC(=O)c2ccc3oc4ccccc4c3c2)ccc1OCCN1CCCCC1.Cl gave an Inhibition of 89%. In the case of O=C1OC2(CN1CC1CCN(Cc3ccc(O)c(Cl)c3)CC1)c1ccccc1-c1ccccc12, the Inhibition is reported as 97%. Compound Cl.NC1CCN(CCc2ccc(NS(=O)(=O)c3ccc(-c4ccccc4)cc3)cc2)CC1 has an Inhibition of 100%. CN1CCCc2cc(NC(=O)c3cc(-c4ccc(Cl)cc4)cs3)ccc2C1.O=C(O)C(F)(F)F was tested, and the Inhibition was 100%. COc1ccc2nccc([C@@H](O)CN3CCC(NCc4ccc5c(c4)NC(=O)CS5)CC3)c2n1.O=C(O)C(=O)O was tested, and the Inhibition was 100%. Compound COc1ccc(CN2CCC(CNC(C)c3cccc4ccccc34)CC2)cc1.O=C(O)C(F)(F)F (configuration not stated) has an Inhibition of 100%. Work on COc1cc(Cc2cnc(N)nc2N)ccc1Oc1ccc(N)cc1 yielded an Inhibition of 93%. Cc1ccc2ncc(Cl)c(CCN3CCC(NCc4ccc5c(n4)NC(=O)CS5)CC3)c2n1.Cl was tested, and the Inhibition was 90%. In the case of FC(F)(F)c1ccc2[nH]c(-c3cccc(-c4cccc(CNCc5cnn(-c6ccccc6)n5)c4)c3)nc2c1.O=C(O)C(F)(F)F, the Inhibition is reported as 100%. For CC(=O)Nc1ccc(CN(Cc2cccc(OC(C)(C)C)c2)Cc2ccc3c(c2)OCCO3)cc1, the Inhibition was 95%.

These compounds were tested on Plasmodium falciparum (assay: GSK_TCMDC: Inhibition of Plasmodium falciparum Dd2 in whole red blood cells, using parasite LDH activity as an index of growth. Test compounds present at 2uM).
Type: functional
For Cl.FC(F)(F)c1cc(CNCCCNc2nc3ccncc3[nH]2)ccc1Cl, the Inhibition was 15%. In the case of O=C(Oc1ccc(Cl)cc1C(=O)Nc1ccc([N+](=O)[O-])cc1Cl)c1ccccc1, the Inhibition is reported as 19%. Work on COc1cc(C(=O)Nc2ccc(-c3nc4ccccc4[nH]3)cc2)cc(OC)c1OC yielded an Inhibition of 33%. O=C(/C=C/c1ccc(Cl)c(Cl)c1)NCCCCN1CCCN(C(=O)Nc2ccc(C(F)(F)F)cc2)CC1 gave an Inhibition of 0%. Cc1noc(C)c1-c1ccc2c(Nc3ccccc3C(C)(C)C)c(C(=O)NCc3ccc(C(F)(F)F)cc3)cnc2c1.Cl was tested, and the Inhibition was 50%. With CCc1cn2c3c(cc(C(=O)N[C@@H](Cc4cccc(Cl)c4)[C@H](O)CNC4CC4)cc13)N(C)S(=O)(=O)CC2.O=CO the Inhibition was 98%. O=C(Nc1cccnc1)c1cc(-c2cccnc2)nc2ccc(Br)cc12 gave an Inhibition of 60%. Work on COc1ccc(-c2cc(C(=O)Nc3ccc(CCCN(C)Cc4ccc(OC)c(OC)c4)cc3)c3ccccc3n2)cc1 yielded an Inhibition of 47%. Work on Cl.O=C(Nc1cc(Cl)cc(Cl)c1)Nc1ccnc2ccccc12 yielded an Inhibition of 65%. With O=C(Nc1ccc(Cn2ncc(N3CCNCC3)c(Cl)c2=O)cc1)Nc1ccc(-c2ccccc2)cc1.O=C(O)C(F)(F)F the Inhibition was 33%. Work on COc1cccc2c(Oc3ccccc3C)ccnc12 yielded an Inhibition of 45%. COc1ccc(NC(=O)/C=C/c2ccccc2Cl)cc1OCCN1CCN(c2ccncc2)CC1 gave an Inhibition of 52%. With CCc1cc(OC)ccc1C1CCN(CCCCNC(=O)c2ccc(NC(=O)c3ccc(Cl)cc3)cc2)CC1.Cl the Inhibition was 61%. COc1ccc2ncc(F)c(CCN3CCC(NCc4cnc5c(c4)NC(=O)CS5)CC3)c2c1.Cl gave an Inhibition of 16%. With CC(=O)Nc1cc(C(=O)Nc2ccc(C3=NCCN3)cc2)ccc1C(=O)Nc1ccc(C2=NCCN2)cc1.Cl the Inhibition was 92%. CC(C)(C)c1cc2cc(Nc3ccnc4cc(-c5nccs5)ccc34)ccc2[nH]1.Cl showed an Inhibition of 97%. In the case of COc1ccc2ncc(C#N)c(CCN3CCC(NCc4cnc5c(c4)OCCO5)CC3)c2n1.Cl, the Inhibition is reported as 24%. O=C(Nc1cccnc1)c1cc(C(=O)Nc2cccnc2)cc([N+](=O)[O-])c1 gave an Inhibition of 100%. With CC(OC(=O)c1ccc(C(=O)NCC2CC2)cc1)C(C)(C)C (configuration not stated) the Inhibition was 86%. CN1CC[C@@H](Oc2cc(NC(=O)Nc3ccccc3Br)ccc2Cl)C1 gave an Inhibition of 6%. Work on Cc1nc2ccccc2n1C1CC2CCC(C1)N2CCCC1(c2ccccc2)CCN(C(=O)OCc2ccccc2)CC1.O=CO (configuration not stated) yielded an Inhibition of 29%. For C=CCC(CC=C)N1C(=O)C(c2ccccc2)(c2ccccc2)N=C1N.O=CO, the Inhibition was 97%. With Cc1cc(Cl)c(S(=O)(=O)N(C)c2ccccc2)cc1OCC(=O)NC1CCCCC1 the Inhibition was 94%. In the case of CC(C)C[C@@H](NC(=O)NC1CCC(CCN2C3CCC2CC(OC(=O)C(CO)c2ccccc2)C3)CC1)C(O)(c1ccccc1)c1ccccc1 (some centres not stated), the Inhibition is reported as 71%.
